Assay outcomes deposited in PubChem BioAssay by Pan Lab, Icahn School of Medicine at Mount Sinai.
ROC1-CUL1 inh = inhibitors of human ROC1-CUL1 ubiquitin ligase activity | P62877+Q13616 | in vitro K48 di-Ub FRET, acceptor:donor ratio, 45 min | inhibition, % at 10 µM | actives 0.6% (n = 140,000); in the data active = inhibition above about 25%
* = called active by the depositor. Only a selection was taken, and hits are over-represented in it overall.

SMILES	ROC1-CUL1 inh
COc1ccc(C(=O)C2C(=O)C(=O)N(c3ncccn3)C2c2cccc(Br)c2)cc1 (configuration not stated)	17.7
CCOC(=O)C1C(=N)OC2=C(C(=O)CCC2)C1c1ccc(F)c(Br)c1 (configuration not stated)	6.6
Cc1ccc(NC(=O)c2cccc3c2C(=O)c2ccccc2-3)cc1	2.2
CCCC(Nc1cc(CCN)ncn1)c1nccn1C (configuration not stated)	8.7
O=C1C=CC2(c3ccccc3-c3ccccc32)S(=O)(=O)C1	61.0*
O=C(Oc1ccc2c(C(F)(F)F)cc(=O)oc2c1)c1ccccc1	-1.3
CCOCCCNC(=S)Nc1ccc(Oc2ccccc2)cc1	-0.7
Nn1c(=S)[nH]nc(/C=C/c2ccco2)c1=O	95.9*
Cc1cc(/C=C2\C(=O)N(C)C(=S)N(c3ccccc3)C2=O)c(C)n1-c1cccc(C(=O)O)c1	27.9*
C=CCN1C(=O)/C(=C/c2ccc(-c3ccc(C(=O)O)cc3)o2)SC1=S	5.2
C=CCOC(=O)c1cc(-c2ccc(/C=C3/C(=O)NN(c4ccc(F)c(Cl)c4)C3=O)o2)ccc1Cl	1.3
COc1cccc(/C=N/NC(=O)CSc2nnc(CNc3ccc(Cl)cc3)n2-c2ccccc2)c1	-5.3
Cc1ccccc1NC(=O)c1c(C)nc(SCC(=O)c2ccc(O)c(O)c2)c(C#N)c1-c1cccnc1	27.9*
C=CCOc1ccc2c(c1)OC1(OC(C)=O)OC(C)CC1=C2C (configuration not stated)	3.4
COC(=O)c1ccc(CC2=NC(=S)N(C)C2=O)cc1	-5.7
CCOC(=O)NCCOc1cnn(-c2ccccc2)c(=O)c1Cl	4.8
CN(C(=S)NC(=O)c1ccccc1Br)c1ccccc1	-2.3
Cc1occc1C(=O)Nc1cccc(-c2nc(CNC(=O)CC3CCCCC3)c(C)o2)c1	-0.6
